HEK293 viab – GF-AFC viability counterscreen for inhibitors of alpha-synuclein gene (SNCA) expression | HEK-293-SNCA-luc viability, GF-AFC fluorescence, 24 h | Potency, µM (top dose mostly 57.1 µM), inactives show at the highest dose activity change, negative = cytotoxicity, most hits filed as cytotoxic | 150,000 compounds, 0.12% hits;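 also: potency is read from the fitted curve at half-maximal effect; 0% = DMSO-treated cells and -100% = medium-only wells without cells; nearly all actives have a fitted effect of over 30% in size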
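HEK-293-SNCA-luc cells (1500/well) plated 24 h, then exposed 24 h to a dilution series; GF-AFC added 30 min at 37C, fluorescence 405/540 nm; normalised to medium-only and DMSO wells, Hill fit.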
IP6K1 inhibitor – Primary qHTS assay for small molecule inhibitors of Inositol hexaphosphate kinase 1 (IP6K1) | 140,000 compounds, 0.81% hits | Inositol hexakisphosphate kinase 1 (Homo sapiens), Q92551 | AID 1645851, 2021 | IP6K1 kinase, ADP-Glo luminescence, 2 h; hits give low values | activity change, % (series mostly up to about 58 µM); in the data active = activity change below about -25%; also: % is scaled to controls: 0 for no effect and ±100 for the full control effect
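ADP-Glo luminescence measures ADP made by human IP6K1 during a 2 h RT reaction with ATP/IP6 (mix at 1.3 mM/130 uM); top library doses 57.5 and 19.1 uM final.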
KDM5B inhibitor – Primary screen for KDM5B Histone Demethylases FDH-coupled qHTS. Lysine-specific demethylase 5B (Homo sapiens), Q9UGL1. Potency, µM (series often up to 57.7 µM), hits mostly inhibitors. 220,000 compounds, 2.6% hits. KDM5B demethylase, FDH-coupled NADH fluorescence (FDH is formaldehyde dehydrogenase); also: potency is read from the fitted curve at half-maximal effect; 0% is about no effect; nearly all actives have a fitted effect of over 70% in size
Target sequence (Q9UGL1 whole entry, looked up): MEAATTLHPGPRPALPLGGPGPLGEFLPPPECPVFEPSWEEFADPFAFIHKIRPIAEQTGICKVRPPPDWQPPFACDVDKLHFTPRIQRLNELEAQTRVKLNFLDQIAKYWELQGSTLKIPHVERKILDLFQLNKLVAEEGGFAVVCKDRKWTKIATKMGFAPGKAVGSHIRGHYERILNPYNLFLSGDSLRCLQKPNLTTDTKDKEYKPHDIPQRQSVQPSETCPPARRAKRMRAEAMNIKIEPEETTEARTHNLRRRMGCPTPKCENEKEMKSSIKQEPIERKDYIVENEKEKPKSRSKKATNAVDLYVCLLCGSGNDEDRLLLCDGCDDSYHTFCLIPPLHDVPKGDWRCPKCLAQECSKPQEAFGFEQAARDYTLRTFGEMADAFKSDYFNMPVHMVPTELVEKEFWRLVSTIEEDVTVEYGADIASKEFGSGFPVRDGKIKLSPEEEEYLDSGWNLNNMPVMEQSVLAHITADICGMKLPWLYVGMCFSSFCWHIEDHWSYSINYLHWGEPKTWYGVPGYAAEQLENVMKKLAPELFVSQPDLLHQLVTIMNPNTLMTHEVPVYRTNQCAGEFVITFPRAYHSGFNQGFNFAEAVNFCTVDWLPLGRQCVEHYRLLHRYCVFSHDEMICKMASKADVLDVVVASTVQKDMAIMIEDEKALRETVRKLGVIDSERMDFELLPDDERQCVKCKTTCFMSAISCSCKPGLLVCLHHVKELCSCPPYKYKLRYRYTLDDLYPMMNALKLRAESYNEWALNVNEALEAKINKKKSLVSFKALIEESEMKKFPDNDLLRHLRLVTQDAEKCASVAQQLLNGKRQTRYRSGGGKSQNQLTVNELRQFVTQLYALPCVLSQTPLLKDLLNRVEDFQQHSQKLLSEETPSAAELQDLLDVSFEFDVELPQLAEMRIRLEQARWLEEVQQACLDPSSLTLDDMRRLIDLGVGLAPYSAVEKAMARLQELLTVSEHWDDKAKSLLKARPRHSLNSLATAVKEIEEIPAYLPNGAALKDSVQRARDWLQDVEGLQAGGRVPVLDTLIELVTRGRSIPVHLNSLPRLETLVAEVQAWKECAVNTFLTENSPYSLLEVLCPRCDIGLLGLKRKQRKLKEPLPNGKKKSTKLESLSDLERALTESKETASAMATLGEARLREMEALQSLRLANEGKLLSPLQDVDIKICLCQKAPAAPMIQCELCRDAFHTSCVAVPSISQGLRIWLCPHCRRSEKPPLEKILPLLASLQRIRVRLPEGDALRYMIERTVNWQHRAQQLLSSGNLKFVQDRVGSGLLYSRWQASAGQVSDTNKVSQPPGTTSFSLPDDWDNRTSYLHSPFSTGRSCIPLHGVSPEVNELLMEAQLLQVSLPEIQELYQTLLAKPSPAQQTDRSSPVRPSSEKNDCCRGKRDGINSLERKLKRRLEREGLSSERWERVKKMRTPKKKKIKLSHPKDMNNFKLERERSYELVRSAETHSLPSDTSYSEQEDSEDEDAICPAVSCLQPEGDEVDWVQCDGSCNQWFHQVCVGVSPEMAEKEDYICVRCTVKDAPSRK
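qHTS format, multiple compound concentrations. Buffer 50 mM HEPES pH 7.5/0.01% Tween-20; 200 nM KDM5BΔAP final; 10 min compound preincubation; substrate-mix levels 12.5 µM peptide, 25 µM α-KG, 0.25 mM NAD⁺; 30 min RT; ΔRFU.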
SNCA expr inhib – Primary qHTS assay for inhibitors of alpha-synuclein gene (SNCA) expression; Potency, µM (series often up to 57.2 µM), without a hit: top-dose activity change, negative = inhibition, actives largely listed as inhibitors; 140,000 compounds, 0.17% hits; AID 1671194, 2021; HEK-293 SNCA-luciferase knock-in, luminescence, 24 h;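 also: potency is read from the fitted curve at half-maximal effect; plate controls were DMSO cells for no effect and cell-free wells for full effect; nearly all actives have a fitted effect of over 45% in size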
An asterisk follows results filed as active; i = inactive; u = inconclusive; x = no result shown; [ ] = another dose, or the depositor's remark. Only some compounds are listed: those with a hit (about 2.8% of all), similar ones and a draw of the others. Unless noted, calls follow the shape of the dose curve; as a rule, active = well fitted curve in the direction sought with a large enough effect; inconclusive = small, poorly fitted or top-dose-only effect, or another doubt; inactive = no such curve, though single readings can be large; an effect the other way counts as inactive or inconclusive.

SMILES	HEK293 viab	IP6K1 inhibitor	KDM5B inhibitor	SNCA expr inhib
Cc1cn2nc(-c3nc(C4CCCN(C(=O)c5sccc5C)C4)no3)cc2c(=O)[nH]1 (stereo not drawn)	-9%	10	25µM*	-22%
COCCNC(=O)c1cc(C2CC2)nc2onc(C3CCCN3)c12 (stereo not drawn)	-3%	-1	56µM*	4%
COc1cc(CC(=O)OCc2ccccc2Br)cc(OC)c1OC	x	x	i	x
O=C(N[C@H]1CO[C@H]2[C@@H]1OC[C@@H]2Nc1nccc(-c2cccc(F)c2)n1)c1ccccc1	4%[87.6 µM]	0	u	u
COc1ccccc1-n1nc(-c2c(C)nc3scc(CC(=O)NCCC(C)C)n3c2=O)cc1C	8%	-1	28µM*	9%
COc1ccc(-c2cc3c(=O)n(CCNC(=O)c4ccc5c(c4)OCO5)ccn3n2)cc1	-4%	-12	6.3µM*	59%
CC(C)OC(=O)/C(C#N)=C/c1ccc(-c2ccccc2Cl)o1	x	x	i	x
O=C(NCc1ccc(F)cc1)c1nc(-c2ccccc2)c2cnccn12	11%	-2	79µM*	u
OCC1CN(c2ncccn2)CC12CCN(Cc1ccc3[nH]ccc3c1)CC2 (stereo not drawn)	8%	16	22µM*	u
Cc1ccc(Nc2ncncc2-c2nc(-c3ccccc3)no2)c(C)c1	3%	3	i	-17%
CC1=C(C(=O)OC2CCCCCC2)C(c2c(Cl)cccc2Cl)CC(=O)N1 (stereo not drawn)	-7%	14	i	u
Cc1ccc(CN2CCC3(CC2)COCCN3C(=O)OCc2ccccc2)o1	-18%[87.6 µM]	-3	i	u
COc1ccccc1-c1nc(C(=O)N2CCOCC2)n2ccccc12	1%	-11	89µM*	2%
Cc1ccc(CN2CCC3(CC2)CCN(Cc2ccco2)CC3CO)s1 (stereo not drawn)	-9%	-1	i	0%
Cc1cccc(Cn2c(=O)n(CCCCC(=O)NCc3ccc4c(c3)OCO4)c(=O)c3ccccc32)c1	1%	2	i	-30%
Cc1cc(C)cc(-c2ccccc2CN)c1	0%[87.6 µM]	-11	i	u
CC1(C)C(=O)N(Cc2ccccc2)[C@H]2CN(c3ccnc(N4CCOCC4)c3)C[C@@H]2[S+]1(=O)[O-]	-23%	8	i	-14%
Cc1noc(C)c1CCCNC(=O)c1ccc(N2CCN(CC3CC3)CC2)nc1	-4%	6	28µM*	1%
COc1ccccc1-c1nc2nccc(-c3ccco3)n2n1	-4%	-9	u	11%
CN(C)c1cccc(C(=O)NC2CCN(c3cc(-c4ccccc4)[nH]n3)CC2)c1	-13%	15	20µM*	79%
Cc1ccc(C(=O)NC(CN(C)C)c2ccccc2)cc1F (stereo not drawn)	x	x	i	x
CC(C)NC(=O)c1noc(-c2ccc[nH]c2=O)n1	9%	10	i	-24%
CCc1noc(-c2cccn3c(CNC(=O)C4CCCCC4)nnc23)n1	-1%	7	u	-11%
CC(C)NC(=O)c1cc(-c2ccc(Cl)cc2Cl)nc2c1cnn2C	0%	-4	89µM*	-11%
O=[N+]([O-])c1ccc(-c2nc(-c3ccc(F)cc3)c(-c3ccncc3)[nH]2)cc1	2%	-14	x	3%
SMILES	HEK293 viab	IP6K1 inhibitor	KDM5B inhibitor	SNCA expr inhib
Cc1ccc(-c2cc3c(=O)n(CCNC(=O)Cc4ccsc4)ccn3n2)cc1C	-7%	-11	i	33%
CCCc1nnc(NC(=O)c2cc(-c3ccccc3)on2)s1	x	x	i	x
O=C(OCc1ccccc1)N1CCC2(CC1)C(=NC1CCCCC1)NC(=O)N2c1cccnc1	-11%	2	28µM*	0%
COc1ncccc1-c1cnc2[nH]cc(CC(=O)Nc3ccccc3C)c2c1	-13%[87.6 µM]	-7	u	19%[87.6 µM]
COCC(=O)Nc1ccc(-c2noc([C@@H]3CCCN3Cc3ccc(F)cc3)n2)cn1	-12%[87.6 µM]	7	i	0%[87.6 µM]
O=C(NCc1nnc2ccc(-c3ccc(Cl)cc3)nn12)c1cccc(Cl)c1	-8%	4	22µM*	0%
COCCNC(=O)/C(C#N)=C\c1cccc(C(F)(F)F)c1	x	x	i	x
CCCc1nnc(C[C@@H]2C[C@@H](C(C)C)[C@H](CNCc3cccnc3)C=C2C)o1	-19%[87.6 µM]	4	i	u
COc1ccc(C(=O)N2CCN(c3nnc4ccccn34)CC2)cc1OC	-4%	8	25µM*	-22%
CCOC(=O)C(C)Oc1cccn2c(=O)c(-c3cc(C)n(-c4ccc(Cl)cc4)n3)c(C)nc12 (stereo not drawn)	5%	17	22µM*	0%
